± gives the standard deviation of the averaged measurements.
Legend:
[1] = system: DLD1; assay: cell viability (CellTiter-Glo) relative to plate median (fraction of plate median); higher = more viable cells; conditions: 10 µM, treatment time 24 h
Method in brief: (§1)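 Reporter and viability luminescence were measured in colorectal cancer cells stably carrying lentiviral TCF/Wnt firefly luciferase reporters. The cells were exposed to kinase inhibitor library compounds at a final 10 µM for 24 h, starting 24 h after seeding in 384-well plates. Each well was normalised to the plate median (webcellHTS2, additive, no log transformation), and two independent replicates were averaged.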

[2] = system: HCT116; assay: as above; conditions: 10 µM; treatment time 24 h; reporter: TCF4/Wnt
Method in brief: as §1

[3] = system: SW480; assay: as above; conditions: 10 µM; treatment time 24 h; reporter: 7TFP
Method in brief: as §1

[4] = system: DLD1; assay: TCF/Wnt firefly luciferase reporter signal relative to plate median (fraction of plate median); higher = higher Wnt reporter signal; conditions: 10 µM, treatment time 24 h
Method in brief: as §1

[5] = system: HCT116; assay: as above; conditions: 10 µM; treatment time 24 h; reporter: TCF4/Wnt
Method in brief: as §1

[6] = system: SW480; assay: as above; conditions: 10 µM; treatment time 24 h; reporter: 7TFP
Method in brief: as §1

[7] = system: DLD1; assay: cell viability (CellTiter-Glo) relative to plate median (fraction of plate median); higher = more viable cells; conditions: 5 µM; treatment time 24 h; reporter: 7TFP
Method in brief: (§2)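 After seeding in 384-well plates, colorectal cancer cell lines carrying stable lentiviral TCF/Wnt firefly luciferase reporters (7TFP or TCF4/Wnt) were left 24 h. Library compounds were then added at a final 5 µM for 24 h. A Tecan F500 reader measured firefly luciferase or CellTiterGlo luminescence on parallel plates, with each well normalised to the plate median by webcellHTS2 (additive, no log transformation), and two independent replicates averaged.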

[8] = system: HCT116; assay: as above; conditions: 5 µM; treatment time 24 h; reporter: TCF4/Wnt
Method in brief: as §2

[9] = system: SW480; assay: as above; conditions: 5 µM; treatment time 24 h; reporter: 7TFP
Method in brief: as §2

[10] = system: DLD1; assay: TCF/Wnt firefly luciferase reporter signal relative to plate median (fraction of plate median); higher = higher Wnt reporter signal; conditions: 5 µM; treatment time 24 h; reporter: 7TFP
Method in brief: as §2

[11] = system: SW480; assay: as above; conditions: 5 µM; treatment time 24 h; reporter: 7TFP
Method in brief: as §2

Row | SMILES | cell viability ([1]; reporter: 7TFP) | cell viability ([1]; reporter: TCF4/Wnt) | cell viability [2] | cell viability [3] | TCF/Wnt firefly luciferase reporter signal ([4]; reporter: 7TFP) | TCF/Wnt firefly luciferase reporter signal ([4]; reporter: TCF4/Wnt) | TCF/Wnt firefly luciferase reporter signal [5] | TCF/Wnt firefly luciferase reporter signal [6] | cell viability [7] | cell viability [8] | cell viability [9] | TCF/Wnt firefly luciferase reporter signal [10] | TCF/Wnt firefly luciferase reporter signal [11]
1 | COc1ccc(-c2ccc3c(N4CCOCC4)nc(N4C[C@@H](C)O[C@@H](C)C4)nc3n2)cc1CO | 0.938 ± 0.074 | 0.878 ± 0.041 | 0.842 ± 0.076 | 1.18 ± 0.021 | 0.392 ± 0.059 | 0.597 ± 0.019 | 0.432 ± 0.24 | 0.812 ± 0.29 |  |  |  |  | 
2 | C[C@H](NC(=O)/C(C#N)=C/c1cccc(Br)n1)c1ccccc1 | 0.579 ± 0.082 | 0.529 ± 0.0085 | 0.183 ± 0.0028 | 0.899 ± 0.0057 | 0.041 ± 0.011 | 0.057 ± 0.015 | 0.0323 ± 0.02 | 0.0234 ± 0.012 |  |  |  |  | 
3 | Oc1cc(O)cc(/C=C/c2ccc(O)c(O)c2)c1 [Piceatannol] | 1.12 ± 0.042 | 1.07 ± 0.057 | 1.19 ± 0.14 | 0.863 ± 0.0085 | 1.44 ± 0.15 | 1.66 ± 0.37 | 1.455 ± 0.0071 | 1.44 ± 0.12 |  |  |  |  | 
4 | CNC(=O)c1ccc(-c2cnc3ncc(Cc4ccc5ncccc5c4)n3n2)cc1F | 0.987 ± 0.089 | 0.931 ± 0.043 | 1.22 ± 0.2 | 0.8805 ± 0.0064 | 1.07 ± 0.078 | 1.14 ± 0.16 | 0.899 ± 0.02 | 0.652 ± 0.26 |  |  |  |  | 
5 | COc1cc(N2CCC(N3CCN(C)CC3)CC2)ccc1Nc1ncc(Cl)c(Nc2ccccc2S(=O)(=O)C(C)C)n1 | 0.799 ± 0.069 | 0.884 ± 0.0071 | 0.733 ± 0.057 | 0.923 ± 0.054 | 0.909 ± 0.21 | 1.14 ± 0.035 | 1.2 ± 0.12 | 0.767 ± 0.057 |  |  |  |  | 
6 | Cc1nc(N)sc1-c1ccnc(Nc2ccc(N3CCOCC3)cc2)n1 | 1.09 ± 0.14 | 1.09 ± 0.085 | 1.07 ± 0.064 | 1.06 ± 0.028 | 1.24 ± 0.23 | 1.23 ± 0.36 | 1.72 ± 0.2 | 0.774 ± 0.36 |  |  |  |  | 
7 | Cc1cnc(Nc2ccc(OCCN3CCCC3)cc2)nc1Nc1cccc(S(=O)(=O)NC(C)(C)C)c1 | 1.07 ± 0.064 | 1.14 ± 0.16 | 1.14 | 0.871 ± 0.04 | 1.2 ± 0.26 | 1.14 ± 0.18 | 1.31 ± 0.22 | 1.06 ± 0.078 |  |  |  |  | 
8 | N#CC1(c2ccc(NC(=O)c3cccnc3NCc3ccncc3)cc2)CCCC1 [Apatinib (YN968D1)] | 1.14 ± 0.042 | 1.025 ± 0.0071 | 1.22 ± 0.035 | 0.912 ± 0.0092 | 0.975 ± 0.064 | 1.095 ± 0.0071 | 0.727 ± 0.39 | 0.761 ± 0.32 |  |  |  |  | 
9 | O=C(NOC[C@H](O)CO)c1ccc(F)c(F)c1Nc1ccc(I)cc1F | 1.25 ± 0.064 | 1.05 ± 0.014 | 0.907 ± 0.058 | 1.11 ± 0.028 | 1.62 ± 0.17 | 1.28 ± 0.26 | 1.06 ± 0.028 | 1.75 ± 0.092 | 1.1 ± 0.064 | 0.895 ± 0.05 | 1.03 ± 0.05 | 1.34 ± 0.22 | 1.47 ± 0.071
10 | CNC(=O)c1cc(Oc2ccc(NC(=O)Nc3ccc(Cl)c(C(F)(F)F)c3)cc2)ccn1 [Sorafenib (Nexavar)] | 1.11 ± 0.028 | 1.04 ± 0.098 | 1.135 ± 0.0071 | 1.04 ± 0.021 | 0.959 ± 0.2 | 0.883 ± 0.081 | 1.06 ± 0.078 | 1.19 ± 0.057 |  |  |  |  | 
11 | CCC(=O)N1CCN(c2ccc(-n3c(=O)ccc4cnc5ccc(-c6cnc7ccccc7c6)cc5c43)cc2C(F)(F)F)CC1 [Torin 1] | 0.914 ± 0.16 | 0.97 ± 0.013 | 0.827 ± 0.045 | 1.17 ± 0.11 | 0.252 ± 0.044 | 0.311 ± 0.049 | 0.44 ± 0.096 | 0.66 ± 0.14 |  |  |  |  | 
